Bioassay records from PubChem.
The list is not random: actives were taken first. Their share in the collection is about 2.3%.
PLC-gamma1 inh = blocks human PLC-gamma1 enzyme activity. P19174. purified PLC-gamma1, fluorogenic substrate, fluorescence. inhibition, % at 12.2 µM. hit rate 0.84% among 370,000; in the data active = inhibition above about 9.5%
UHRF1 binding = UHRF1 methyl-DNA binding inhibition; AID 687016; inhibition, % at 4.4 µM; Q96T88; UHRF1 binding to methylated oligo, TR-FRET; hit rate 0.75% among 370,000; in the data active = inhibition above about 21%;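 also: UHRF1 SRA domain binding a hemimethylated CpG hairpin DNA probe; 0% = median of test compound wells and 100% = reference inhibitor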
LEDGF integ inh = blocks HIV-1 LEDGF/p75-dependent DNA integration. TR-FRET IN-LEDGF/p75 DNA integration, Eu/Cy5. inhibition, % at 3.7 µM. hit rate 0.64% among 370,000;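 active = inhibition above the screen-wide mean plus 3 SD, cut at about 13% in these data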;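 also: signal is the Cy5 over europium emission ratio at 671 and 618 nm; 0% = plate median of compound wells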
MBD2 inh = MBD2-methylated oligo binding inhibition | Q9UBB5 | TR-FRET, MBD2 binding to methylated oligonucleotide | hit rate 0.31% among 370,000 | inhibition, % at 4.4 µM; in the data active = inhibition above about 13%
PLCb3 inh = blocks human PLC-beta3 enzyme activity. hit rate 0.18% among 370,000. Purified PLC-beta3, fluorogenic substrate, fluorescence. inhibition, % at 12.2 µM. AID 720704; in the data active = inhibition above about 11%;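 also: 0% = median of compound wells on plate and 100% = full blocker control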
Target sequence (Q01970 whole entry, looked up): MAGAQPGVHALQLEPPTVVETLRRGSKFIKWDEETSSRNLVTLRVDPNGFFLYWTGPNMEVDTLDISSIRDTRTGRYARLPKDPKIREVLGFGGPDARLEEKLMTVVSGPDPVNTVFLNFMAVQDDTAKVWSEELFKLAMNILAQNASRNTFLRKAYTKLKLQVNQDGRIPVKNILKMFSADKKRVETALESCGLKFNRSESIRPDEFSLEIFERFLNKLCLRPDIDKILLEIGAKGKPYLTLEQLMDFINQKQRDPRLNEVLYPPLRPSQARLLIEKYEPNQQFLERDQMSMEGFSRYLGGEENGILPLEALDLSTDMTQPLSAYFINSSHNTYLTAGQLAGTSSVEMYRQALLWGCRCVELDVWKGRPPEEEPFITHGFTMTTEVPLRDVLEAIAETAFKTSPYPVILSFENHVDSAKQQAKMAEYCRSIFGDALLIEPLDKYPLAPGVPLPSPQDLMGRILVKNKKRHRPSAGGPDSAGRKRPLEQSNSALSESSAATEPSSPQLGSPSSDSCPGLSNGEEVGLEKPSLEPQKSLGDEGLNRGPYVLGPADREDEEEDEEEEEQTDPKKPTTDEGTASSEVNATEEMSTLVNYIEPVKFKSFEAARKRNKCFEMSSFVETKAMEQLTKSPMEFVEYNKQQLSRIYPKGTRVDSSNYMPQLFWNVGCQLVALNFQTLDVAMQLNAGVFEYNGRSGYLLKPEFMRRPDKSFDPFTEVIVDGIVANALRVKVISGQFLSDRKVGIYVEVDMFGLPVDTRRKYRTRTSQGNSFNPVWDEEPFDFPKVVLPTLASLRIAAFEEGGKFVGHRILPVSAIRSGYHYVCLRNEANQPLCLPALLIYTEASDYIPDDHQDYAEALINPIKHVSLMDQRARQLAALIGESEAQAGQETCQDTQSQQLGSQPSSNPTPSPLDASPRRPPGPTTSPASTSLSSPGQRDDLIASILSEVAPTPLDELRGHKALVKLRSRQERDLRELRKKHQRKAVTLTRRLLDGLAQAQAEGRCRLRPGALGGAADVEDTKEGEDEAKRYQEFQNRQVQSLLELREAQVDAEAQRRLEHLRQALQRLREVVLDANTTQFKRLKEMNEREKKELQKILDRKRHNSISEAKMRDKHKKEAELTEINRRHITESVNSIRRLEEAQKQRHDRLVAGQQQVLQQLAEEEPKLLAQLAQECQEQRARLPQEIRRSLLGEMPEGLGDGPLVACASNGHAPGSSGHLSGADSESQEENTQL
* hit, by the source's call.

SMILES	PLC-gamma1 inh	UHRF1 binding	LEDGF integ inh	MBD2 inh	PLCb3 inh
O=S1(=O)c2c(NCc3ccco3)cccc2Oc2ccccc2CN1Cc1cn(Cc2ccc(F)cc2)nn1	-39	2	-2	-6	-50
CCN(C(=O)CSc1nnc(-c2cccnc2)n1Cc1ccco1)c1ccccc1	3	0	3	4	-3
C/C(C/C(C)=C1/SC(=S)NC1=O)=C1\SC(=S)NC1=O	73*	45*	20*	18*	-3
COc1ccccc1NC(=S)NNC(=O)c1ccccc1	0	-1	-3	5	-2
N#CC(C#N)=Cc1cccn1-c1ccc(C(=O)O)cc1	2	43*	6	12	0
O=C(COc1ccc(F)cc1)Nc1cc(S(=O)(=O)N2CCCCC2)ccc1N1CCCCC1	-2	21	4	9	-6
CCOc1ccc(Oc2c(Cl)c(Br)nn(Cc3cccc4ccccc34)c2=O)cc1	2	-1	2	7	2
O=C(O)c1cc(N2N=C(C(F)(F)F)/C(=C/C=C/c3ccco3)C2=O)ccc1Cl	63*	97*	82*	108*	1
CN(C)C(=O)N1CCC(C(=O)NCc2ccc(F)cc2Cl)CC1	0	-2	-3	-1	1
C=CCN1C(=O)[C@@H](CC(=O)NCc2cccc(C(F)(F)F)c2)[C@]2(C(=O)OCC)CCCCC/C=C/12	-1	1	-2	2	-2
CC(NC(=O)Nc1cccc([N+](=O)[O-])c1)(C(F)(F)F)C(F)(F)F	3	73*	1	-4	5
O=C(NCCCc1ccccc1)OC1CCC12CCC(c1ccccc1)CC2 (configuration not stated)	0	3	-1	0	-1
O=C(O)CCCNc1n[nH]c(=O)[nH]c1=O	3	26*	1	1	6
Cc1nc(N2CCN(C(=O)COc3ccccc3C)CC2)c2c3c(sc2n1)CCCC3	-2	0	-1	3	0
CC(C)C[C@H](NC(=O)c1nc[nH]c1C(=O)NCC(=O)OCc1ccccc1)C(=O)OCc1ccccc1	9	9	1	-1	-4
CCOC(=O)c1ccc(NC(=O)COc2ccc(CNCCO)cc2OCC)cc1	0	102*	-10	4	6
O=C(c1cc(-c2ccc(Cl)cc2)n[nH]1)N1CCc2ccccc2C1	4	3	0	3	-10
CCOc1nc(Nc2ccc(OC)c(Cl)c2)nc(OCC)n1	4	36*	-5	3	-1
CCCn1c(N)c(N(CCOC)C(=O)c2ccc(N(C)S(=O)(=O)c3ccc(C)cc3)cc2)c(=O)[nH]c1=O	0	96*	0	-3	-5
Cc1c(N=C2C=C(Br)C(=O)C(Br)=C2)c(=O)n(-c2ccccc2)n1C	-42	56*	57*	18*	-53
Cc1ccc(NC(=S)NC(=O)CC2CC(C)(C)OC2=O)cc1 (configuration not stated)	-2	62*	-3	3	1
Cn1c(SCc2c(Cl)cccc2Cl)nnc1-c1cccs1	11*	3	3	-2	-4
CCOc1ccc(Cl)cc1-c1cc(C(=O)NC2CCCCC2)[nH]n1	4	79*	-2	-1	0
O=C(NCc1ccccc1)c1ccc(Cl)c(S(=O)(=O)N2CCCC2)c1	1	-3	0	-2	-5
N#CCN(C(=O)COC(=O)CCCNC(=O)c1ccc(Cl)cc1)c1ccccc1	0	50*	1	0	-4
SMILES	PLC-gamma1 inh	UHRF1 binding	LEDGF integ inh	MBD2 inh	PLCb3 inh
Cc1cc(C)cc(NC(=O)COC(=O)CC2CCCC2)c1	0	32*	2	0	-4
CCCC(C)NC(=O)CC1Oc2ccccc2NC1=O (configuration not stated)	1	5	2	0	-1
CCCCCCCCN1C(=O)[C@@H](CC(=O)N2CCCCC2)C[C@@]2(C(=O)OC)C1=C[C@H](C(C)C)O[C@@H]2C1CC1	0	1	0	0	2
CCc1cccc(OCC(=O)Nc2ccc(S(=O)(=O)Nc3ccccn3)cc2)c1	-8	79*	3	-2	-18
CCn1nc(C)c(NC(=O)c2ccc(Cl)cc2)c1C	8	27*	5	13	4
C[C@H](O)[C@@H]1CN2CCc3ccc(N4CCOCC4)cc3[C@@H]2C[C@@H]1N(C)C(=S)NCCc1ccccc1	-7	-1	-5	1	-8
Cc1occc1-c1nnc(SCC(=O)N2CCCc3ccccc32)n1Cc1ccco1	6	22*	0	4	4
C=CC[C@@H]1NN2C(=O)[C@@H](CCc3ccccc3)[C@@H]3c4ccccc4C=NN3[C@@H]2c2ccccc21	2	83*	2	5	-4
O=C(CSc1nnc(-c2cccnc2)n1Cc1ccco1)N1CCc2ccccc21	0	0	-2	1	0
O=C(O)c1ccccc1-c1nc(-c2ccccc2)c(-c2ccccc2)[nH]1	-41	1	-3	-6	-40
O=S(=O)(c1ccc(Br)cc1)N1CCCN(Cc2cccc(F)c2)CC1	2	62*	0	-3	-1
CCC(C)N(C(=O)COC(=O)CNC(=O)c1sc2ccccc2c1Cl)C1CCS(=O)(=O)C1 (configuration not stated)	-2	21*	-3	4	-6
CC(=O)OC12CCCN(C1)/C(=C/c1cccnc1)C2 (configuration not stated)	-2	0	-2	8	0
Cc1cc2c(cc1C)C(=O)CCC2	4	24*	2	1	0
O=C(O)c1cccn2c(=O)c3ccccc3nc12	-206	21*	-2	11	-244
CCOC(=O)[C@]12CCCCC/C=C\1N(CCc1ccc(Cl)cc1)C(=O)[C@H]2CC(=O)N1CCCC1	1	-1	0	1	3
COc1ccc(NC(=S)Nc2ncccc2C)c(OC)c1	1	25*	2	-4	-2
CCCCc1c(-c2ccccc2OC)ncn1Cc1ccc(C(C)(C)C)cc1	0	28*	3	-5	-2
O=S(=O)(Cc1ccc(Cl)cc1)NCC1CCCO1 (configuration not stated)	1	-2	1	-3	1
COc1ccc(-n2c(SCC(=O)Nc3ccc4c(c3)OCCO4)nnc2-c2ccccc2)cc1	0	-2	0	1	1
CN(C)c1oc(-c2ccc(Cl)cc2)nc1S(=O)(=O)c1ccccc1	2	25*	1	10	3
NC(=O)c1nc(N2CCOCC2)nc(N2CCOCC2)n1	-8	37*	1	-2	-9
COc1cc(Cl)c(C)cc1NC(=O)c1ccc(S(C)(=O)=O)cc1	-3	24*	1	7	-4
CC(C)(N[C@@H](Cc1c[nH]c2ccccc12)C(=O)NCCCc1ccccc1)C(=O)NCc1ccccc1	-1	-2	3	2	1
